How the values were obtained:
Test in all cases: log2 ratio of Biotin-Ahx-Ub-VS probe labelling (fragment/DMSO); higher = less target engagement (more negative = stronger competition), active = hit call of the paper (q ≤ 0.05, log2 ratio ≤ -1)
Details in all cases: compound concentration: 200 uM; treatment time: 3 h
USP19 = biological target: T1, USP19 (UniProt O94966)
T1 sequence (whole entry): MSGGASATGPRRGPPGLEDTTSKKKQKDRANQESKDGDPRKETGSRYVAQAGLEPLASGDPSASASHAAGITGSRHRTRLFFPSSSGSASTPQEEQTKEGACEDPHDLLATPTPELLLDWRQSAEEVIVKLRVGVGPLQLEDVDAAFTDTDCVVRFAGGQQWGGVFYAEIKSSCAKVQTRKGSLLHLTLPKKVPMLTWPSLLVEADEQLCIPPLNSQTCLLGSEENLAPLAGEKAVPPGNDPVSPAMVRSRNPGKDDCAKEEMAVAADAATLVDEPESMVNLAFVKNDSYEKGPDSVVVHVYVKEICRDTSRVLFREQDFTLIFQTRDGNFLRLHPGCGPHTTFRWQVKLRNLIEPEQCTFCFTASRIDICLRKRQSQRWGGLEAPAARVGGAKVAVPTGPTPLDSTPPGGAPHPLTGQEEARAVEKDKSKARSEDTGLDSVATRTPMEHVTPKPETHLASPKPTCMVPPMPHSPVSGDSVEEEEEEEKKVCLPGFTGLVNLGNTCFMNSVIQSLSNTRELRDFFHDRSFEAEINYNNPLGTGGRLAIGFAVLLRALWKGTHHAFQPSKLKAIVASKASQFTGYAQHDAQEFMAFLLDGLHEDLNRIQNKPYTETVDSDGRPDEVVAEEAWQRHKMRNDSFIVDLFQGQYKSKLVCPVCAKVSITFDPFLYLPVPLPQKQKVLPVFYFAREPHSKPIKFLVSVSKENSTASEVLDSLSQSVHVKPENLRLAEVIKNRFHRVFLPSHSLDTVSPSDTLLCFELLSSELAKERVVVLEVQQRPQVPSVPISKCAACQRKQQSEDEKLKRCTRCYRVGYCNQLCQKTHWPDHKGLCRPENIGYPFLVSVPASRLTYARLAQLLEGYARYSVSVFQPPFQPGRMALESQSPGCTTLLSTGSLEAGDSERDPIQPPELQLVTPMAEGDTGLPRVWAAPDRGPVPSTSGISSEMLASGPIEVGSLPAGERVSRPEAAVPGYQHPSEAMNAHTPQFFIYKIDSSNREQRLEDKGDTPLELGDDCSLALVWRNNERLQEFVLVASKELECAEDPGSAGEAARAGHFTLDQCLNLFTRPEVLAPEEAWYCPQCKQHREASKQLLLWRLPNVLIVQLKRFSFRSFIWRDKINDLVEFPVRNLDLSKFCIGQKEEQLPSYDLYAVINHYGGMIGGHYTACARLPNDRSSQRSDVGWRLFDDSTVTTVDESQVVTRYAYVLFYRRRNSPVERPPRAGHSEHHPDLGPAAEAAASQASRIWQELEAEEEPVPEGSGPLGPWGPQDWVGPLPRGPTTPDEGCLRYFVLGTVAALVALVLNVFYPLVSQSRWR
Summary of the method: (§1)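 HEK293T lysate, 495 µg per sample in Tris/CHAPS/IGEPAL buffer with protease inhibitors, was treated in triplicate with fragment at 200 µM or vehicle for 3 h and then with Biotin-Ahx-Ub-VS at 0.5 µM final for 1 h. Labelled DUBs were NeutrAvidin-enriched, digested with LysC and trypsin, and run by diaPASEF LC-MS/MS. Spectronaut label-free quantities were global-median-normalised, and values are average log2 fragment/vehicle ratios by unpaired t-test on proteins with ≥2 unique peptides.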

USP22 = biological target: T2, USP22 (UniProt Q9UPT9)
T2 sequence (whole entry): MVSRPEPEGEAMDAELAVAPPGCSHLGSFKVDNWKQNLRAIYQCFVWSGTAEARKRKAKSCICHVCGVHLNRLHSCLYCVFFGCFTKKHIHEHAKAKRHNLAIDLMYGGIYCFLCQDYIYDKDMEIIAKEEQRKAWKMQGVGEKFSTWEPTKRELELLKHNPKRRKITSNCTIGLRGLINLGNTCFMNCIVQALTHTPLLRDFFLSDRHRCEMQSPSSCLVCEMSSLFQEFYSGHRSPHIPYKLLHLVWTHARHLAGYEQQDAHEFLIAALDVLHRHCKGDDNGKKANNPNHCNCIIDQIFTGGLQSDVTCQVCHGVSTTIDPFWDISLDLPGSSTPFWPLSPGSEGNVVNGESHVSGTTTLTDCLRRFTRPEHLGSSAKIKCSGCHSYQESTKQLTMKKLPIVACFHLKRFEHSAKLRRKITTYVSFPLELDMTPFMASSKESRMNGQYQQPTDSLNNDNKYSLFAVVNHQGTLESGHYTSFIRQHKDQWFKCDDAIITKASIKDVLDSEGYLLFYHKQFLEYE
Summary of the method: as §1

USP24 = USP24 (UniProt Q9UPU5)
Sequence of USP24 (Q9UPU5 whole entry): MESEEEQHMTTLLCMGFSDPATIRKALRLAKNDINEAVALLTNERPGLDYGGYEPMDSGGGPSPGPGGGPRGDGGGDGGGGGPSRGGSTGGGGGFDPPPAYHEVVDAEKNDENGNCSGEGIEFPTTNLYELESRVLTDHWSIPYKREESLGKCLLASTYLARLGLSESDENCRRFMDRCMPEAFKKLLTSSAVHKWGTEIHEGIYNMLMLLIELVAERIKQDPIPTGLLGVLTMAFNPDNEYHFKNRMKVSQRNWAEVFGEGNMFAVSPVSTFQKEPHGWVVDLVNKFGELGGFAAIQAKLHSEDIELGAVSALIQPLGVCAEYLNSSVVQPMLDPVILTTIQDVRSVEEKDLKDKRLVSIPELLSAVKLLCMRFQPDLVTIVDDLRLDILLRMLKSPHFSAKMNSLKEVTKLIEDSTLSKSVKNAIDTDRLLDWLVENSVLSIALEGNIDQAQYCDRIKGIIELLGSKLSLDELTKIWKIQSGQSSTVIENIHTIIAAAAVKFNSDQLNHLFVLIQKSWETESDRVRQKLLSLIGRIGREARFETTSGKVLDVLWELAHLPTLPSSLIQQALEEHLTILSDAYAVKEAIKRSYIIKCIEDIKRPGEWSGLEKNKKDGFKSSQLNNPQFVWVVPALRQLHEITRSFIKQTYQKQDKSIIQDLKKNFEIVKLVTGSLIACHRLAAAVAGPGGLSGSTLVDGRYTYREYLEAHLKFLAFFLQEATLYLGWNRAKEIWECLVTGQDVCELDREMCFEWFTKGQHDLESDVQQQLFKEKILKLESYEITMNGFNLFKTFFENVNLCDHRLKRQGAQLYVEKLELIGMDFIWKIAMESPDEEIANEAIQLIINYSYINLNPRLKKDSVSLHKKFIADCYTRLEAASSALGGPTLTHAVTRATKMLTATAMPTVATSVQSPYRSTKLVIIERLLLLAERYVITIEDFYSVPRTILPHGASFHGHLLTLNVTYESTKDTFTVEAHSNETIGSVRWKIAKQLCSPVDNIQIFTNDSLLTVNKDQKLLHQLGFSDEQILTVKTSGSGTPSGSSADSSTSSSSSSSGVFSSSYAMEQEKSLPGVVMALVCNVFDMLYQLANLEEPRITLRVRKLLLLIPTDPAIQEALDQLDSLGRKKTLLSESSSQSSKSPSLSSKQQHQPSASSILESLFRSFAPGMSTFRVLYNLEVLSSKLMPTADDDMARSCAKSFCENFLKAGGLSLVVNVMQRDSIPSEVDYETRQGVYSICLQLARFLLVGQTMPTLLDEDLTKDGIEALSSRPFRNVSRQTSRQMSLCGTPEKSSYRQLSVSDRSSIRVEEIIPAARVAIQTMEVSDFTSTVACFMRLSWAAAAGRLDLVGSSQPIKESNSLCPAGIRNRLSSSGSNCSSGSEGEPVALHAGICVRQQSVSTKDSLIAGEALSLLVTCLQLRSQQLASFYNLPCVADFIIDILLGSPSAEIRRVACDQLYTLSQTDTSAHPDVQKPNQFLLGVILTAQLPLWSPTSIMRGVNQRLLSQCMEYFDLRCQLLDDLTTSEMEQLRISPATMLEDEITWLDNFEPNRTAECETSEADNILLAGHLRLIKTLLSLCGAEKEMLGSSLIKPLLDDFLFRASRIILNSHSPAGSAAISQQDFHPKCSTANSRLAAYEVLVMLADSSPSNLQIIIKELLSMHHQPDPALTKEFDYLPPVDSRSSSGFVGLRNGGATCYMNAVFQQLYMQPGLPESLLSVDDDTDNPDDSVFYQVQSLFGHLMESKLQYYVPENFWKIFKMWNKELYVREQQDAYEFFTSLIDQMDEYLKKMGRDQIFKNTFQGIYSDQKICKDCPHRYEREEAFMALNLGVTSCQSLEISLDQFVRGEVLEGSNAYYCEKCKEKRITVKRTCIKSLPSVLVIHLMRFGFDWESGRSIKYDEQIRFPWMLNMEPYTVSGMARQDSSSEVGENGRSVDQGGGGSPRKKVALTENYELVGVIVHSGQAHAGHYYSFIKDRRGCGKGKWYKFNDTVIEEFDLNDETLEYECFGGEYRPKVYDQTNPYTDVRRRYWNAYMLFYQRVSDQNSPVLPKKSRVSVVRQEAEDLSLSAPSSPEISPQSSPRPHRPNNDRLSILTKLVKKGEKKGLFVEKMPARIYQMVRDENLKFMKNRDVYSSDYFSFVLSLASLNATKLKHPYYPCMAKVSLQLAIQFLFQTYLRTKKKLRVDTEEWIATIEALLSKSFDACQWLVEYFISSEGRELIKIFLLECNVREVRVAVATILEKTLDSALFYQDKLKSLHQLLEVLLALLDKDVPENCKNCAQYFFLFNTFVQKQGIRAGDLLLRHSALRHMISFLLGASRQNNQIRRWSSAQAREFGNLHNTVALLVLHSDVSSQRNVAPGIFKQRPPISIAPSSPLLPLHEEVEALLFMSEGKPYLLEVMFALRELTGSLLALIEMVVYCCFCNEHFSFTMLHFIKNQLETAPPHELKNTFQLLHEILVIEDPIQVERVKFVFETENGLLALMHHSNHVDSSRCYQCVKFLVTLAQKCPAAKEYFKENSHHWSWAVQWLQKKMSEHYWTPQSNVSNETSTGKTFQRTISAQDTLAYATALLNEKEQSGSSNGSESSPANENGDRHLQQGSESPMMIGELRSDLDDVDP
Summary of the method: as §1

USP25 = biological target: T3, USP25 (UniProt Q9UHP3)
T3 sequence (whole entry): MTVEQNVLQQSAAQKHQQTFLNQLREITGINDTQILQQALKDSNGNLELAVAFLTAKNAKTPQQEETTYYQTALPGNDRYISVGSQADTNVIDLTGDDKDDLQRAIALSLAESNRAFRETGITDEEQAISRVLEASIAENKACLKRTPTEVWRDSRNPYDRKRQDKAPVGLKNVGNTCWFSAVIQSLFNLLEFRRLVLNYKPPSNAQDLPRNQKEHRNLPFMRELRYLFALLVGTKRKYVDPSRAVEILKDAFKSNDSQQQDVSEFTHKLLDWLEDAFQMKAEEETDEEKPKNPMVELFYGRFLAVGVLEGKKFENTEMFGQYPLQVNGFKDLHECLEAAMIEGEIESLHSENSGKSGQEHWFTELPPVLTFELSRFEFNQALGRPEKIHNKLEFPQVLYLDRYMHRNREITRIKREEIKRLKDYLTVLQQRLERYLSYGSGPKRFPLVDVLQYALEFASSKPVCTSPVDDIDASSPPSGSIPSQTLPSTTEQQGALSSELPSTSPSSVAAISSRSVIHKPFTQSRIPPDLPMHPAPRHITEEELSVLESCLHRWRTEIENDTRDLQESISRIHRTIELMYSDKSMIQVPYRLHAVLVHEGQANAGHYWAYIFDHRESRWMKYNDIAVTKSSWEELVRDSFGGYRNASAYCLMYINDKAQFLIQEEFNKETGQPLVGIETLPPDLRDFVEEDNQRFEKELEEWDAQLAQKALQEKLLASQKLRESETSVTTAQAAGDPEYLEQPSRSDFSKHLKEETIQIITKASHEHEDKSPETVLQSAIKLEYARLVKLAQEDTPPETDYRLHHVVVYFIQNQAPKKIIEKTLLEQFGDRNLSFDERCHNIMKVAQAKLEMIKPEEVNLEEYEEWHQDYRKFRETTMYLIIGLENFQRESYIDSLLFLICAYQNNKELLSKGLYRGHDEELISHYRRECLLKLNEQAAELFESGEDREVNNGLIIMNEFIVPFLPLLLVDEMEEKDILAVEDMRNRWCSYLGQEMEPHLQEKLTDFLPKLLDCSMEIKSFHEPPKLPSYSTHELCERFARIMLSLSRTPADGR
Summary of the method: as §1

USP28 = biological target: T4, USP28 (UniProt Q96RU2)
T4 sequence (whole entry): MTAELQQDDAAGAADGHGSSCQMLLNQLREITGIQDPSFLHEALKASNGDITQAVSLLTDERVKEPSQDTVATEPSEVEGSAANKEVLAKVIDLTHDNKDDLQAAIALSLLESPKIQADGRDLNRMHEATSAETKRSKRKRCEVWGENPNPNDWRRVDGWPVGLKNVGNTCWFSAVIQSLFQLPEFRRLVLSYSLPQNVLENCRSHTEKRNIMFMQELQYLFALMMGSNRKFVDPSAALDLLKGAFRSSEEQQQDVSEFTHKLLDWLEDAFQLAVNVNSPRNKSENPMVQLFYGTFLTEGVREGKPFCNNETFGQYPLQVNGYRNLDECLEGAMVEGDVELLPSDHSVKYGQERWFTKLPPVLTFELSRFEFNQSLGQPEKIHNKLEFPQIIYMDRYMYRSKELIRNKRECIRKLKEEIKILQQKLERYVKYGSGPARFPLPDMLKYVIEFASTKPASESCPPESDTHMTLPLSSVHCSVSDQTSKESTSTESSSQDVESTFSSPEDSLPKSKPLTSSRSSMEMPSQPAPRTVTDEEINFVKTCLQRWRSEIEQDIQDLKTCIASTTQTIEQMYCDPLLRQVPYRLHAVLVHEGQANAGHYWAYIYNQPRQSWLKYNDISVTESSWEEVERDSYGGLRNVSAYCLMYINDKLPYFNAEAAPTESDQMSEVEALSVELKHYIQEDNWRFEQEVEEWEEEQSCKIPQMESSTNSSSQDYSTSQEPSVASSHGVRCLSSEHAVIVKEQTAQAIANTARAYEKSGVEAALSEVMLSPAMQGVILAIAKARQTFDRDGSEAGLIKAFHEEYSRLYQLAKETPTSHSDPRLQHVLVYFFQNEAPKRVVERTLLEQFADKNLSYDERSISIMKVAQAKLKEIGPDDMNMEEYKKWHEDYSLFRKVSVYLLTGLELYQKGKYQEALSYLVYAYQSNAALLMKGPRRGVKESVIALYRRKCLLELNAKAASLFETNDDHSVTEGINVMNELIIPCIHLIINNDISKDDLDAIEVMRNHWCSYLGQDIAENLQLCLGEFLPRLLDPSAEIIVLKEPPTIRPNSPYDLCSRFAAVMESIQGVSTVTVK
Summary of the method: as §1

Measured: log2 ratio of Biotin-Ahx-Ub-VS probe labelling

O=C(CCl)NC1CCC2(CC1)OCCO2
inactive: USP19 -0.189 | USP22 -0.165 | USP24 -0.301 | USP25 -0.49 | USP28 -0.665

— the supplement of paper PMC11732987, “Enantioselective OTUD7B fragment discovery through chemoproteomics screening and high-throughput optimisation” (Communications Chemistry, 2025)
